{"source": "PubChem BioAssay (NCI)", "note": "The panel holds about 83,000 compounds, 20% with a hit somewhere; the sample as a whole holds those more often.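 Method: cells in 96-well plates; compound added at one concentration; 48 h incubation; percent growth measured; values under 10 scored active.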 The source made the active and inactive calls."}
{"test_system": "HCC-2998 colon", "experiment": "NCI-60 one-dose screen, 48 h (100 = growth as untreated, 0 = no growth, -100 = all killed)", "conditions": "10 µM unless noted", "description": "Growth inhibition of the HCC-2998 human tumor cell line is measured as a screen for anti-cancer activity. Cells are grown in 96 well plates and exposed to the test compound for 48 hours. Compounds are tested at a single concentration, which is 10^-5 M for most compounds. The reported endpoint is percent growth (GI% or GIPRCNT), where numbers from 0 - 100% represent growth inhibition, and numbers from -100% - 0 represent cell death. For example, a value of 40 represents 60% growth inhibition. A value of 0 means no net growth occurred over the course of the experiment. A value of -40 indicates 40% of cells at the beginning of the experiment died by the end of the experiment. A value of -100 means all cells are dead at the end of the experiment.\nNCI-60 Human Tumor Cell Lines Screen was performed using the standard one-dose NCI protocol, which is described in more detail at https://dtp.cancer.gov/discovery_development/nci-60/default.htm.\nCompounds with GIPRCNT values below 10 were considered active. Activity score was based on GIPRCNT using the following formula: […]\nScore is 0 for GIPRCNT values of 100 or above, 50 for GIPRCNT values of 0, and 100 for GIPRCNT values of -100."}
{"smiles": "CC(O)c1nc2c(c(=O)n(C)c(=O)n2C)n1C", "note": "(stereo not given)", "growth": "103% (inactive)"}
{"smiles": "Nc1ccccc1-c1ccc([N+](=O)[O-])cc1", "growth": "29.8% (inactive)"}
{"smiles": "C/C(=N/N=C(N)N)c1ccc(Cl)cc1", "growth": "57.8% (inactive)"}
{"smiles": "O=C(Nc1ccc(C2=NCCCN2)cc1)Nc1ccc(C2=NCCCN2)cc1", "growth": "117% (inactive)"}
{"smiles": "COc1cc2c(c(OC)c1OC)CCc1cnoc1-2", "growth": "90.1% (inactive)"}
{"smiles": "N#CCCN(CCO)c1ccccc1", "growth": "129% (inactive)"}
{"smiles": "COc1ccc(-c2nnc(COc3ccc(NC(=O)Nc4cc(C(F)(F)F)cc(C(F)(F)F)c4)cc3F)o2)cc1", "growth": "11.5% (inactive)"}
{"smiles": "COC1CC2CCC(C)C(O)(O2)C(=O)C(=O)N2CCCCC2C(=O)OC(C(C)CC2CCC(O)C(OC)C2)CC(=O)C(C)C=C(C)C(O)C(OC)C(=O)C(C)CC(C)/C=C/C=C/C=C1C", "note": "(stereo not given)", "growth": "50.4% (inactive)"}
{"smiles": "O=C1OC(c2ccc(-c3ccccc3)cc2)=C/C1=C/c1cccs1", "growth": "112% (inactive)"}
{"smiles": "N=c1ccn2c(n1)O[C@@H]1[C@@H](O)[C@H](CO)O[C@@H]12", "growth": "50.2% (inactive)"}
{"smiles": "CCOC(=O)/C=C(/C)Sc1cc(O)c2ccccc2c1O", "growth": "17.3% (inactive)"}
{"smiles": "O=C(C(=O)N1CCOCC1)c1ccc(OC2OC(CO)C(O)C(O)C2O)cc1", "note": "(stereo not given)", "growth": "127% (inactive)"}
{"smiles": "CN(C(=O)c1ccccc1)N(C)C(=O)c1ccccc1", "growth": "116% (inactive)"}
{"smiles": "COc1ccc(-c2c3c(nn2-c2ccc(N)cc2)CCc2cnoc2-3)cc1OC", "growth": "98.4% (inactive)"}
{"smiles": "CC[C@@H]1OC(=O)[C@H](C)[C@@H](O[C@H]2C[C@@](C)(OC)[C@@H](O)[C@H](C)O2)[C@H](C)[C@@H](O[C@@H]2O[C@H](C)C[C@H](N(C)C)[C@H]2O)[C@](C)(O)C[C@@H](C)[C@@H]2N[C@@H](COCCOC)O[C@H]([C@H]2C)[C@]1(C)O", "growth": "98.9% (inactive)"}
{"smiles": "Cn1c(=O)c2c(nc(Br)n2CCC(=O)Nc2ccc(F)cc2)n(C)c1=O", "growth": "103% (inactive)"}
{"smiles": "Nc1ccc2c3c(cccc13)-c1ccccc1-2", "growth": "103% (inactive)"}
{"smiles": "Nc1c2ccccc2nc2ccccc12", "note": "(tested in a mixture with another compound)", "growth": "28.7% (inactive)"}
{"smiles": "CCC(c1ccccc1)c1noc(CCN(CC)CC)n1", "note": "(stereo not given)", "growth": "106% (inactive)"}
{"smiles": "O=C(/C=C/c1ccc(O)c(O)c1)N1CCN(c2ccc(Cl)cc2)CC1", "growth": "82.9% (inactive)"}
{"smiles": "COc1cccc2c1C(=O)c1c(O)c3c(c(O)c1C2=O)C[C@@](O)(/C(C)=N/NC(=O)c1cccc([N+](=O)[O-])c1)C[C@@H]3OC1CC(N)C(O)C(C)O1", "note": "(stereo not given in full)", "growth": "-58.2% (active)"}
{"smiles": "NC(N)=NC(N)=NCCCc1ccccc1", "growth": "68.5% [100 µM] (inactive)"}
{"smiles": "Cc1c(C)c(N2C(=O)C=CC2=O)c(C)c(C)c1N1C(=O)C=CC1=O", "growth": "97.1% (inactive)"}
{"smiles": "CCCCn1c(Cc2ccc(Cl)cc2)nc2cc(OC)c(OC)cc2c1=O", "growth": "75.8% (inactive)"}
{"smiles": "COc1ccc(C2=NN(C(=O)c3cc(OC)c(OC)c(OC)c3)C(c3ccc(C#N)cc3)C2)cc1OC", "note": "(stereo not given)", "growth": "35.2% (inactive)"}
{"smiles": "C=CCCCCCCCCC(=O)[O][Sn]([CH2]CCC)([CH2]CCC)[CH2]CCC", "growth": "-97.9% (active)"}
{"smiles": "CCC(C)CC(C)C(=O)c1c(O)ccn(OC)c1=O", "note": "(stereo not given)", "growth": "95.7% (inactive)"}
{"smiles": "NNC(=O)C1CC2c3ccccc3C1c1ccccc12", "note": "(stereo not given)", "growth": "101% (inactive)"}
{"smiles": "Cc1cc2c(cc1[N+](=O)[O-])NC(CNC(C)C)CC2", "note": "(stereo not given)", "growth": "86.6% (inactive)"}
{"smiles": "O=C(Nc1cccc(C(F)(F)F)c1)Nc1ccc(OCc2nnc(-c3ccc(Cl)cc3)o2)c(F)c1", "growth": "72.1% (inactive)"}
{"smiles": "O=C(CSc1nnc(Nc2ccccc2)s1)NCCc1ccc(F)cc1", "growth": "99.3% (inactive)"}
{"smiles": "O=C1NC(=O)/C(=C\\c2ccccc2)C2=C1CCCC2", "growth": "123% (inactive)"}
{"smiles": "O=C(Nc1nc2ccccc2s1)c1cc(-c2ccc(F)cc2)n2nc(-c3ccccc3)cc2n1", "growth": "97.5% (inactive)"}
{"smiles": "Clc1ncn[nH]1", "growth": "89.8% (inactive)"}
{"smiles": "COc1ccc(/C=C/C(=O)Nc2cccnc2Nc2ccc(F)cc2)cc1", "growth": "106% (inactive)"}
{"smiles": "O=C(c1ccccc1)c1ccccc1Cl", "growth": "117% (inactive)"}
{"smiles": "CC(=O)NC1(C(=O)O)CCCC1", "growth": "138% (inactive)"}
{"smiles": "O=C1Nc2ccccc2C12Nc1cc(Cl)ccc1S2", "note": "(stereo not given)", "growth": "110% (inactive)"}
{"smiles": "CC(=O)c1cc(C(=O)c2ccc3c(c2)Sc2ccccc2N3)c2c(C)cc(C)cn12", "growth": "18% (inactive)"}
{"smiles": "CC(=O)NCCSC(=O)C(=O)SCCNC(C)=O", "growth": "-45.3% (active)"}
